Screening results deposited in PubChem by National Center for Advancing Translational Sciences (NCATS).
This is a sample that favours compounds with a hit; in the whole collection about 12% have one here.
NS1 function inh: influenza NS1 inhibition. Potency, µM (highest dose often 46.1 µM), inactives show at the highest dose activity, positive = more growth. hit rate 0.4% among 270,000. AID 2326; further: potency means the concentration at half of the fitted maximal effect; actives are rising curves; nearly all actives have a fitted effect of over 50% in size
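A cell-based growth assay was used: compounds that relieve NS1-induced slow growth of budding yeast raise OD600. Assay medium was yeast nitrogen base with ammonium sulphate and -URA supplement, pH 6.0, with 2% galactose.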
Cycloheximide cs: counter-screen hit for Shiga toxin inhibitors, cycloheximide; cell reporter, cycloheximide protein synthesis inhibition counterscreen; AID 2314; hit rate 12% among 300,000; max response, %; in the data active means max response mostly above about 13%, no sharp cut-off; inactive means mostly below about 14%; further: read at 38.3 µM for the half of the compounds with a filed dose; 0% is about no effect
SARS PLpro yeast: inhibitors of SARS-CoV papain-like protease in yeast; S. cerevisiae expressing SARS-CoV PLpro, growth rescue; Potency, µM (top dose mostly 32.9 µM), inactives show top-dose activity, positive = growth rescue, hits mostly activators; hit rate 0.19% among 330,000; further: potency means the concentration at half of the fitted maximal effect; 0% is about no effect; nearly all actives have a fitted effect of over 55% in size
Shiga toxin inh: Shiga toxin inhibition | Vero cells, Shiga toxin protein synthesis inhibition reporter | inhibition, % at 38.7 µM | hit rate 9.2% among 290,000 | AID 2315; in the data active means inhibition mostly above about 28%, no sharp cut-off; inactive means mostly below about 43%; further: 0% is about no effect
Starred values were filed as active, the others as inactive; ? = inconclusive; · = no result given. Unless noted, the call rests on the fitted dose curve.

SMILES | NS1 function inh | Cycloheximide cs | SARS PLpro yeast | Shiga toxin inh
O=C(Nc1nccs1)c1ccc2nccnc2c1 | -125.2% | 23.5* | -2.0% | 44.7*
S=C(NCCc1ccccc1)N/N=C/C1CCCCC1 | · | 15.4* | 28.8% | 19.2
O=C(Nc1ccc(NC(=O)c2ccco2)nc1)c1ccco1 | · | 10.9 | -4.8% | 42.1
CCOC(=O)c1c(C)[nH]c(C(=O)Cn2nnc(-c3ccc(Cl)cc3)n2)c1C | 2.2% | -2.8 | 13.4% | 2.9
CCOC(=O)c1cc2c(ccc3ccccc32)oc1=O | -37.0% | 2.0 | -1.1% | 5.4
O=C(COc1ccc(S(=O)(=O)N2CCOCC2)cc1)NC1CCCCC1 | · | · | 0.7% | ·
CCOc1cc(N2CCOCC2)c(OCC)cc1NC(=O)c1nn(CC)c(=O)c2ccccc12 | · | · | 0.4% | ·
COC(=O)c1ccccc1NC(=S)N(Cc1ccc2c(c1)OCO2)Cc1cc2ccc(C)cc2[nH]c1=O | ? | -0.4 | 21.1% | -24.5
O=C(Nc1ccc([N+](=O)[O-])cc1)N1CCCCCC1 | 5.4% | 40.8* | · | 50.5*
CCc1nnc(NC(=O)CSc2nc3c(c(=O)n2CC)SC(C)C3)s1 (centres undefined) | -6.2% | -0.7 | -4.9% | -2.6
c1ccc(N2CCN(c3nc4cc5c(cc4s3)OCO5)CC2)cc1 | 7.7% | 52.5* | -0.7% | 33.4*
COc1ccc(NC(=O)c2ccccn2)cc1 | -13.7% | 23.5 | -16.6% | 19.1
Cc1ccnc(NC(=O)CCCOc2ccc(Cl)cc2C)c1 | · | -3.0 | -1.3% | -13.6
O=c1/c(=C/c2ccc([N+](=O)[O-])cc2)sc2n1CCCN=2 | -10.7% | 35.4* | -14.6% | 45.7*
Clc1ccc2nc(N3CCN(c4ccccc4)CC3)sc2c1 | 5.7% | 37.1* | ? | 134.6*
Cc1cccc(C(=O)NNC(=O)c2ccccc2Br)c1 | 12.3% | 12.8 | -1.5% | 16.9
Cc1ccccc1NC(=O)c1nnn(-c2ccc3c(c2)OCCO3)c1N | -9.1% | 53.0* | -7.5% | 80.2*
O=C(c1cc(COc2ccc(F)c(F)c2)on1)N1CCN(C2CCCCC2)C(=O)C1 | -40.8% | 30.8* | -2.2% | 58.6
Nn1c(SCc2cccc3ccccc23)nnc1-c1ccco1 | -109.8% | 6.8 | -5.7% | -13.7
COCCSc1nnc(NC(=O)C2CCCO2)s1 (centres undefined) | -7.4% | 23.7* | -0.1% | 91.4*
CCc1ccc(NC(=O)CSCCO)cc1 | -14.1% | 13.5 | 8.1% | 36.8*
O=C(N/N=C/c1ccc(Cl)cc1Cl)Nc1ccccc1 | -11.0% | 9.2* | 1.0% | 28.4
Cc1cc(C)n(C(=O)CSc2nc3ccccc3o2)n1 | 6.1% | 17.9* | 12.2% | 11.7
Oc1c(CN2CCN(c3ccccn3)CC2)cc(Cl)c2cccnc12 | -30.2% | 13.7* | -34.6% | 7.0
O=C(NCC1CCCO1)c1ccc(COc2ccc(Cl)cc2)cc1 (centres undefined) | · | 2.8 | -2.0% | 19.8
SMILES | NS1 function inh | Cycloheximide cs | SARS PLpro yeast | Shiga toxin inh
COc1cccc(C(=O)N(C)CC(=O)Nc2ccc(F)c(F)c2F)c1 | -0.2% | -5.9 | -1.2% | -7.0
COc1ccc(-c2csc(-n3ncc(C(=O)O)c3C(F)(F)F)n2)cc1 | 0.2% | 74.0* | -0.7% | 135.5*
O=C(CC1COc2ccccc2O1)NCCc1ccccc1 (centres undefined) | -10.7% | 51.7* | -4.2% | 64.0*
O=c1[nH]c(=S)n(C2CC2)c(O)c1C=NCc1ccc(F)cc1 | 12.0% | 0.8 | 5.0% | -11.9
C=CCN1C(=O)c2cccc3c(N4CCCCC4)ccc(c23)C1=O | · | 46.2* | -2.6% | 130.1*
N#C/C(=N\Nc1ccccc1)C(=N)N1CCOCC1 | -4.0% | 30.1* | 13.5% | 41.0*
COc1ccccc1-n1cnc2cc(NCc3ccccn3)ccc21 | -25.9% | 37.6* | -6.3% | 112.8*
CC[C@](N)(C(=O)O)C(C)C | 0.0% | · | · | ·
COC(=O)N/N=C\c1c(C)nn(-c2ccccc2)c1Cl | 3.4% | 23.2* | -19.0% | 58.0*
Cc1cc(C)n(C(=O)CNC(=O)c2ccc(Cl)cc2Cl)n1 | -28.4% | 9.3 | -4.8% | -3.6
O=C1CCC(=O)N1c1cccc(-c2nc3ccccc3o2)c1 | -10.5% | 7.4 | 11.2% | 43.4
C=CCn1c(=NC(=O)c2cccs2)sc2cccc(OC)c21 | -11.8% | 28.2* | -1.0% | 52.8*
O=C(Nc1ccncc1)c1cc(F)cc(F)c1 | 0.1% | -2.2 | -8.0% | -7.7
O=C(NC1CC1)c1sc2ccccc2c1Cl | -6.3% | 31.6* | -3.1% | 58.5*
Cc1ccc(C(=O)N/C(=C\c2cccc([N+](=O)[O-])c2)C(=O)NC(Cc2ccccc2)C(=O)O)cc1 (centres undefined) | ? | 1.0 | -0.7% | -26.1
NNC(=O)c1ccc(O)cc1O | 13.2% | 29.6* | -2.3% | 75.9*
CCN(CC(=O)Nc1ccc2c(c1)OCCO2)C(=O)/C=C/c1cccc(Br)c1 | · | · | -31.5% | ·
CCOC(=O)C1CCCN(C(=O)c2ccc(Cl)cc2)C1 (centres undefined) | 4.3% | -1.9 | -1.3% | -8.1
N#Cc1c(-c2ccccc2)no[n+]1[O-] | -1.4% | · | · | ·
O=S(=O)(c1ccc(Nc2ccc(-c3ccc4c(c3)OCCO4)nn2)cc1)N1CCCC1 | 13.2% | 54.2* | -1.7% | 35.5
COc1ccc(NC(=O)CNC(=O)c2ccco2)cc1 | -1.8% | 50.6* | 7.5% | 72.6*
CN1CCN(NC(=O)c2cc(-c3ccc(Cl)s3)nc3ccccc23)CC1 | -5.4% | -3.3 | 7.3% | 14.8
O=C(CCN1C(=O)c2ccccc2S1(=O)=O)Nc1nc2c(s1)CCCC2 | -7.7% | 17.8* | -3.5% | 122.0*
CCCn1c(NCc2cccc(OC)c2O)nc2ccccc21 | -8.7% | 27.9* | -3.8% | 39.2*
Cc1occc1C(=O)NNC(=O)C1CCCC1 | · | -2.9 | -0.9% | -5.1
SMILES | NS1 function inh | Cycloheximide cs | SARS PLpro yeast | Shiga toxin inh
O=C(Cc1noc2ccccc12)NNC(=S)Nc1ccccc1 | 4.2% | -2.5 | -0.1% | -7.3
OCCC1CN(Cc2ccc(F)cc2)CCN1CCCc1ccccc1 (centres undefined) | -4.3% | 1.5 | ? | -5.1
COC(=O)c1ccccc1NC(=O)c1noc2c1CCC2 | -2.2% | 0.9 | 1.4% | -4.6
Cc1cccc(C)c1NC(=O)CNC(=O)C1CCCN(C(=O)c2ccc(Cl)cc2)C1 (centres undefined) | · | · | 3.1% | ·
Cc1ccc(C2Nc3ccccc3NC3=C2C(=O)CC(C)(C)C3)c(O)c1 (centres undefined) | 5.0% | 14.2* | -5.4% | 30.3
Cc1ccc(NC(=O)CSc2nc3ccccc3nc2N2CCCC2)cc1 | -8.3% | 20.9* | -1.3% | 32.5*
COc1ccccc1OCc1nnc(SCC(=O)NCc2ccco2)n1-c1ccccc1 | 23.1% | 11.7* | 26.2% | 8.9
CCSc1nnc(NC(=O)c2ccccn2)s1 | -82.5% | 44.9* | -12.3% | 59.7*
